Results published in ChEMBL document CHEMBL4513149, “CO-ADD screening of MMV (CH) - MMV compounds” (2021).
Potency and affinity values are given separately.

Tested on: Staphylococcus aureus
Conditions: Concentration 20 uM; ASSAY_TEST Inhibition of Bacterial Growth; detection method Absorption (OD600); MEDIA CAMHB; plate type 384well; NBS; CORNING #3640; time 18 hr

Compared with `CC(C(=O)N1CCCC1)N1CCN(S(=O)(=O)c2ccc(C(C)(C)C)cc2)CC1` (stereo not given), `O=C(C1CCN(c2nnnn2-c2ccccc2)CC1)N1CCc2ccccc2C1` is higher in Inhibition: 8.1% for the first, 18.44% for the second.

Going from `Cc1ccc(-c2nc(CN(Cc3ccccn3)C(C)C)cs2)o1` to `Cc1ccc2nc(Cl)c(CNCc3cccs3)cc2c1`, the Inhibition falls from 63.05% to 2.71%.

First: N#Cc1nc(-c2ccccc2F)oc1NCCc1ccccc1
Second: CC(C)C(NC(=O)Cc1cccc2ccccc12)C(=O)Nc1cccc(C#N)c1 (stereo not given)
The Inhibition of the first is lower: 7.55% for the first, 17.14% for the second.

Compared with `Nc1ncc(Br)cc1-c1nc2cc(Cl)cnc2[nH]1`, `COc1ccc(Cn2cnc3c(-c4ccco4)nc(Cl)nc32)cc1` is lower in Inhibition: 26.53% for the first, 20.69% for the second.

First: COc1ccc(CCN2CCC(NCc3cccc(N(C)C)c3)CC2)cc1
Second: N#CCN(CCCCN1CCN(c2ccc(F)cc2)CC1)C(=O)OCc1ccccc1
The Inhibition of the first is lower: 16.93% for the first, 23.36% for the second.

First: CCn1ncc2c(NC3CCOCC3)c(CNC(=O)c3ccnn3C)c(C)nc21
Second: Cc1noc(C)c1COc1cccc(C(=O)N=c2[nH]cccc2C)c1
The Inhibition of the first is lower: 5.59% for the first, 21.93% for the second.

First: Cc1cc(O)nc(-n2nc(C)cc2C)n1
Second: CN1CCN(c2cc(-c3ccc(F)cc3)nc(-c3ccncc3)n2)CC1
The Inhibition of the first is lower: 9.17% for the first, 17.93% for the second.

First: CC1(COc2ccc(N3CCC(Oc4ccc(OC(F)(F)F)cc4)CC3)cc2)Cn2cc([N+](=O)[O-])nc2O1 (stereo not given)
Second: COc1ccc(Cl)cc1NC(=O)CN(C)C(=O)c1cnn(-c2ccccc2)n1
The Inhibition of the first is higher: 13.25% for the first, 8.96% for the second.

First: CN(C(=O)c1cc2c(-c3cncnc3)cccc2[nH]1)c1ccccc1
Second: NC(=O)c1cc(Br)ccc1OCCOc1ccccc1
The Inhibition of the first is higher: 12.46% for the first, 12.29% for the second.

Compared with `CC[C@H](CO)NCCN[C@H](CC)CO.Cl.Cl`, `Cc1cc(OCC(=O)Nc2ccc(C(C)C)cc2)n(C)c(=O)c1C#N` is lower in Inhibition: 13.87% for the first, 7.07% for the second.

Tested on: Escherichia coli
Conditions: Concentration 20 uM; ASSAY_TEST Inhibition of Bacterial Growth; detection method Absorption (OD600); MEDIA CAMHB; plate type 384well; NBS; CORNING #3640; time 18 hr

Compared with `COc1cccc(CC(=O)N2CCC(n3c(C)nc4ccc(F)cc43)CC2)c1`, `COc1ccc(CCN2CCC(NCc3cccc(N(C)C)c3)CC2)cc1` is lower in Inhibition: 9.91% for the first, 1.75% for the second.

First: Nc1ncnc2c1ncn2C[C@@H](O)[C@@H](O)C(=O)O [ERITADENINE]
Second: CCOc1ccc2cc(-c3nn(CC4CCN(C)CC4)c4ncnc(N)c34)ccc2c1.Cl
The Inhibition of the first is higher: 8.78% for the first, 8.02% for the second.

Going from `CC(Oc1cccc(Cl)c1)C(=O)Nc1ccc2oc(-c3ccncc3)nc2c1` (stereo not given) to `CC(C(=O)Nc1ccc2oc(-c3ccncc3)nc2c1)c1ccccc1` (stereo not given), the Inhibition falls from 7.3% to 6.76%.

First: COc1ccc(OC(C)C(=O)Nc2ccc(Cl)cc2C)cc1 (stereo not given)
Second: COc1ccc(N(CCc2cccc(C)n2)C(=O)C2CCCCC2)cc1
The Inhibition of the first is higher: 5.14% for the first, 3.67% for the second.

Compared with `CCC(Sc1nc2ccccc2o1)C(=O)Nc1nnc(C)s1` (stereo not given), `Cc1ccc(-c2nc(CN(Cc3ccccn3)C(C)C)cs2)o1` is higher in Inhibition: -8.34% for the first, 8.22% for the second.

First: Cc1cc(C)nc(-n2nc(C)cc2Nc2ccccc2)n1
Second: Cc1cc(O)nc(-n2nc(C)cc2C)n1
The Inhibition of the first is lower: 5.87% for the first, 6.91% for the second.

First: CN1CCN(c2nccc3nc(-c4ccc(F)c(F)c4)[nH]c23)CC1
Second: CN(C)CCNC(=O)N1CCCN(c2ncnc3cc(-c4ccccc4)sc23)CC1
The Inhibition of the first is higher: 8.63% for the first, 3.44% for the second.

First: COc1cccn2c(C(=O)N3CCCCC3)c(C(F)(F)F)nc12
Second: CC(C(=O)N1CCCC1)N1CCN(S(=O)(=O)c2ccc(C(C)(C)C)cc2)CC1 (stereo not given)
The Inhibition of the first is lower: -2.18% for the first, -2.16% for the second.

Compared with `CCC(C)NC(=O)c1ccc(NC(=O)C2(c3ccccc3)CCCC2)cc1` (stereo not given), `O=C(C1CCN(c2nnnn2-c2ccccc2)CC1)N1CCc2ccccc2C1` is higher in Inhibition: -4.39% for the first, 5.61% for the second.

Going from `COc1cccc(-c2cc3c(Nc4cccnc4)nccc3[nH]2)c1` to `COc1cc(OC)cc(C(=O)NCC2Cc3cc(Cl)cc(-c4ccncc4)c3O2)c1` (stereo not given), the Inhibition rises from -3.86% to 10.63%.

Compared with `Cc1ncc(-c2ccnc(Nc3ccc(S(C)(=O)=O)cc3)n2)n1C(C)C` [AZD-5438], `Cc1ccc2nc(Cl)c(CNCc3cccs3)cc2c1` is lower in Inhibition: 5.82% for the first, -1.94% for the second.

Compared with `N#Cc1nc(-c2ccccc2F)oc1NCCc1ccccc1`, `Nc1ncc(Br)cc1-c1nc2cc(Cl)cnc2[nH]1` is higher in Inhibition: 2.58% for the first, 12.85% for the second.

In the case of `CCn1ncc2c(NC3CCOCC3)c(CNC(=O)c3ccnn3C)c(C)nc21`, the Inhibition is reported as 3.03%.
